# VP16 counter = inhibits Gal4-VP16 luciferase reporter, ROR gamma counter-screen; Drosophila S2 Gal4-VP16 UAS-luciferase, luminescence, 20 h; Potency, µM (doses to about 53.6 µM), without a hit: at the top dose activity, negative = inhibition, usual class: inhibitors; 310,000 tested, 3.5% active; AID 2546;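 note: Gal4-VP16 expression switched on by copper sulfate through the metallothionein promoter; potency is the fitted concentration of half-maximal effect; % is set by controls: 0 for no effect and ±100 for the full control effect; nearly all actives have a fitted effect of over 50% in size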
# Giardia kill = kills Giardia lamblia. Giardia lamblia trophozoite viability. 340,000 tested, 0.15% active. activity change, % at 7.66 µM, hits read low; in the data active = activity change below about -80%; inconclusive = between about -30% and that limit;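 note: parasites exposed to compound for two days anaerobically before the ATP read; % is set by controls: 0 for no effect and ±100 for the full control effect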
#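 Killing of trophozoites was scored by loss of ATP luminescence after a 48 hrs anaerobic exposure to compounds at 37 deg C, using 100 cells per well.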
# p53 reactivation = mutant p53 re-activation in reporter cells | H1299 p53-A138V BP100-luciferase reporter, luminescence, 24 h | Potency, µM (doses to about 92.2 µM), inactives show top-dose activity change, positive = activation, hits mostly activators | AID 504706 | 320,000 tested, 0.063% active; note: potency is the fitted concentration of half-maximal effect; % of control where 0% means no effect; nearly all actives have a fitted effect of over 45% in size
#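 H1299 (p53-null), stable ts p53-A138V + BP100-Luc; 1000 cells/well, Opti-MEM/10% FBS; cpd 4 pt, 1:5; 24 h, 37 deg C, 5% CO2; detection reagent 10 min RT; luminescence.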
# RORgamma inh = inhibitors of mouse ROR gamma transcriptional activity. P51450. Drosophila S2 Gal4-RORgamma UAS-luciferase reporter, 20 h. Potency, µM (top dose mostly 53.6 µM), without a hit: top-dose activity change, negative = inhibition, actives largely listed as inhibitors. 310,000 tested, 5.4% active. AID 2551; note: potency is the fitted concentration of half-maximal effect; % is set by controls: 0 for no effect and ±100 for the full control effect; nearly all actives have a fitted effect of over 60% in size
# Target sequence (P51450 whole entry, looked up, the tested form may be a part): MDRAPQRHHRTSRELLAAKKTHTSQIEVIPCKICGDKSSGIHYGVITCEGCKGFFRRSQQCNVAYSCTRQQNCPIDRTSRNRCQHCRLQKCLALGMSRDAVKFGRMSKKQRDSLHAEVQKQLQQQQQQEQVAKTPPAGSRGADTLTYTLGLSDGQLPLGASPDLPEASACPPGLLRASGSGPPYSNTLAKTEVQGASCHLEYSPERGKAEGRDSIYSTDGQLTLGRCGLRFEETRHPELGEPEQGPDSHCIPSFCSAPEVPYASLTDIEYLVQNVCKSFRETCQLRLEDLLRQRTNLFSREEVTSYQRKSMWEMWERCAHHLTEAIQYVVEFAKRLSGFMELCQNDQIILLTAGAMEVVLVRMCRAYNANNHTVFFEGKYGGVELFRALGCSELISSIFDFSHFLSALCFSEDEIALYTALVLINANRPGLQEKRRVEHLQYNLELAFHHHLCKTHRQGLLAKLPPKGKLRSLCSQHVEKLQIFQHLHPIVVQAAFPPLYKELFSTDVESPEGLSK
#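 Drosophila S2 cells stably expressing Gal4-DBD/mouse RORγ fusion under metallothionein promoter plus UAS-luciferase; compound 1 h, then 700 uM CuSO4 induction for 20 h at ambient temperature; inhibition read as reduced luminescence.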
# ELG1 repair inh = ELG1-dependent DNA repair inhibition; HEK293T ELG1-luciferase reporter, luminescence, 16 h; DNA damage induced by 5-fluorouridine; Potency, µM (series often up to 46.1 µM), without a hit: at the top dose activity change, negative = inhibition, usual class: inhibitors; 330,000 tested, 2.3% active; AID 504467; note: potency is the fitted concentration of half-maximal effect; % is set by controls: 0 for no effect and ±100 for the full control effect; nearly all actives have a fitted effect of over 55% in size
#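 HEK293T cells expressing luciferase-tagged ELG1 (2,000/well) received 5-Fluorouridine plus compound or DMSO for 16 hr at 37 °C. Luciferase was read by ONE-Glo luminescence after 30 min at room temperature.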
# BRCA1 expr up = BRCA1 expression activation; 380,000 tested, 1.1% active; Potency, µM (doses to about 46.1 µM), for the others: at the top dose activation, usual class: activators; MCF7-BRCA1-FFLuc reporter, luminescence, 48 h; response scale: scaled: vehicle 0%, 10 µM genistein 100%; note: potency is the fitted concentration of half-maximal effect; nearly all actives have a fitted effect of over 80% in size
#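 MCF7-BRCA1-FFLuc cells, 2000/well in phenol-red-free MEM, attached 2 h then treated 48 h at 37 C. Luciferase luminescence read 15 min after reagent; normalized to genistein maximum activation (10microM) and DMSO, concentration-response fitted.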
# * marks the source's active call; other numbers are inactive results; ? = inconclusive; · = no result given; [ ] = another dose, or the depositor's remark. Compounds with a hit are over-represented: about 7.6% of the library has one in this group of screens. Unless noted, calls come from the whole dose curve; as a rule, active = well fitted curve in the direction sought with a large enough effect; inconclusive = small, poorly fitted or top-dose-only effect, or another doubt; inactive = no such curve, though single readings can be large; an effect the other way counts as inactive or inconclusive.
SMILES,VP16 counter,Giardia kill,p53 reactivation,RORgamma inh,ELG1 repair inh,BRCA1 expr up
COc1ccc(/C=C(\NC(=O)c2ccccc2)C(=O)N/N=C/c2ccncc2)cc1,-1%,9,-3%,30%,-1%,-2%
CC1=NN(C(N)=S)C(=O)C1N=Nc1ccc(S(N)(=O)=O)cc1 (configuration not stated),?,12,11%,-10%[1.91 µM],8%,26%
Cn1cc(C(=O)c2ccc(Cl)cc2Cl)cc1C(=O)N/N=C(\N)COc1ccc(Cl)cc1Cl,4µM*,-12,1%,1.4µM*,23µM*,-37%
Cc1cccc(C)c1N1C(=O)CC(N2CCSCC2)C1=O (configuration not stated),5%,22,4%,3%,16%,-11%
CC(C)(C)NC(=O)c1ccc2c(c1)N(CC(=O)N1CCCC1)C(=O)C(C)(C)O2,16%,-6,·,0.63µM*,-6%,12%
COc1ccc(NC(=S)N=Nc2c(O)[nH]c3ccccc23)cc1,3.5µM*,-9,4%,1.3µM*,?,-7%
O=C(Nc1ncnc2sc3c(c12)CCCCC3)c1ccc(F)cc1,13µM*,10,0%,7.1µM*,?,-43%
CC1(C)Cc2c(cnn2-c2ccc(F)cc2)C(NC(=O)CCc2ccncc2)C1 (configuration not stated),?,-10,·,36%,?,61%
O=C1Nc2ccc(Br)cc2/C1=C/C(=O)c1ccc2c(c1)OCO2,?,-4,-14%,11µM*,0%,-64%
O=C(NNC(=O)c1ncc(Cl)c(Cl)c1Cl)c1ccc(F)cc1,5µM*,40,-1%,7.1µM*,19%,-14%
COc1ccc(C(=O)Nc2cccc(C(=O)N/N=C/c3ccc(OC)cc3OC)c2)cc1,14µM*,-25,6%,10µM*,?,-70%
CCCCOc1cccc(C(=O)NC(=S)Nc2cccc(C(F)(F)F)c2)c1,2.8µM*,17,8%,4.5µM*,7%,-27%
CCCn1c(SCC(=O)C(C)(C)C)nc2ccccc21,?,30,0%,11µM*,-5%,7%
COc1ccc(Cl)cc1NC(=O)C/C(C)=N/NC(=O)COc1ccc(C)cc1,-2%,6,-3%,11µM*,4%,-11%
Cn1ccsc1=NC(=O)c1ccccc1F,14%,-1,12%,?,?,43%
NS(=O)(=O)c1ccc(CCNC(=S)NC2CCCC2)cc1,-10%,5,5%,16%,12%,-2%
Cc1cccc(Cn2nc(C(C)(C)C)cc2C(=O)N2CCOCC2)c1,-13%,11,-4%,19%,-5%,-19%
CC(=O)Nc1cccc(C(=O)OCc2csc(CC(=O)Nc3ccccc3C)n2)c1,·,8,-4%,·,-19%,-7%
C=CC(C1=CC(=O)C(OC)=C(OC)C1=O)c1ccccc1 (configuration not stated),7.1µM*,·,·,14µM*,·,·
CCCN1C(=O)c2cc(C(=O)Nc3ccccc3C)ccc2C1Nc1ccccc1C (configuration not stated),1%,4,-2%,7%,23µM*,-33%
Cc1cccc(C)c1OCC(=O)OC/C(O)=C(\C#N)c1nc2ccccc2[nH]1,18µM*,-11,14%,10µM*,7%,-12%
CC(C)c1ccc2oc(-c3cc(N)ccc3O)nc2c1,22µM*,-6,·,10µM*,?,14%
O=C(COc1ccccc1)N1CCc2ccccc21,-1%,14,?,18%,?,100%
CN(C(=S)NC(=O)c1ccccc1)C1CCCCC1,1.3µM*,5,5%,1.1µM*,?,1%
O=C(/C=C/c1ccc(S(=O)(=O)N2CCOCC2)cc1)NC(=S)Nc1ccc(N2CCOCC2)cc1,-16%,13,7%,5.6µM*,-4%,-18%
SMILES,VP16 counter,Giardia kill,p53 reactivation,RORgamma inh,ELG1 repair inh,BRCA1 expr up
Cc1ccc(SC[C@H](CC(C)C)N2CCN(C)CCC2=O)cc1,-6%,-12,19%,15%,?,?
C[C@H](NC(=O)c1nc[nH]c1C(=O)N[C@@H](CCCCNC(=O)OC(C)(C)C)C(=O)OC(C)(C)C)C(=O)OCc1ccccc1,?,1,·,-20%,-5%,-34%
CCOC(=O)C1=C(C)N(CCCC(=O)O)C(=O)NC1c1ccc(Cl)cc1 (configuration not stated),8%,-14,·,12%,-14%,27%
COc1cc(C=O)ccc1OCCCOc1ccccc1[N+](=O)[O-],?,15,?,-44%,?,7.1µM*
C=CCn1c(=O)c(C(=O)NCCc2ccccc2)c(O)c2ccccc21,?,5,16%,14µM*,-5%,-25%
COc1ccc(NC(=O)C2CCC2)cc1S(=O)(=O)N1CCOCC1,·,0,4%,·,15%,-1%
CS(=O)(=O)N1CCC[C@@]2(CCN(C(=O)Nc3cccc(F)c3)C2)C1,-7%,·,·,3%,·,·
O=S1(=O)C=C(Sc2nc3cc(Cl)ccc3o2)c2ccccc21,2.5µM*,-10,-33%,5.6µM*,21µM*,-99%
Cc1ccc(CNC(=O)c2ccc3nc4[nH]c5ccccc5c4nc3c2)cc1,7.1µM*,·,6%,?,-16%,·
CSc1nc(N)nc2c1ncn2CC(=O)NCc1ccccc1,·,-18,3%,·,-12%,11%
C=C(C)C1Cc2c(C)nn(-c3ccccn3)c2C1 (configuration not stated),?,1,2%,13µM*,-20%,-20%
CC(Oc1ccccc1)C(=O)Nc1ccc(C(N)=O)cc1 (configuration not stated),-5%,15,14%,1%,?,25%
COc1cc(-c2cc(C(=O)N3CCN(c4ccccn4)CC3)c3ccccc3n2)cc(OC)c1OC,-7%,-9,-2%,-29%,8.2µM*,-63%
CCCCc1nnc(NC(=O)CCS(=O)(=O)Cc2ccccc2)s1,-5%,-9,-11%,-24%,-1%,6%
CN(Cc1ccccc1)C(=O)c1ccc(NC(=O)Cc2cccc(NC(=O)C3CCN(C(=O)C4CCC4)CC3)c2)cc1,·,9,19%,·,5.2µM*,-9%
O=C(Nc1ccc(Cl)cc1)/C(=C/c1ccc([N+](=O)[O-])cc1)c1nc2ccccc2s1,5µM*,·,-7%,5µM*,?,·
Cc1ccc(CC(=O)Nc2nc3ccccc3[nH]2)cc1C,-27%,6,19%,3.2µM*,-1%,-9%
Cc1ccc(C(=O)N2N=C(c3ccc(NS(C)(=O)=O)cc3)CC2c2cccs2)cc1 (configuration not stated),2%,15,-5%,0%,?,-37%
CN(C)c1ccc(/C=N/NC(=O)CN2CCN(c3ccc(F)cc3)CC2)cc1,-7%,·,18%,-10%,-5%,·
COc1ccccc1NC(=O)c1ccc2c(c1)N(CC(=O)NC(C)(C)C)C(=O)C(C)(C)O2,6%,27,-9%,-16%,-11%,-22%
C/C(=N\NC(=O)C1(C)CC1(Br)Br)c1cccc(NC(=O)c2ccc(C)o2)c1 (configuration not stated),?,4,-49%,?,7.3µM*,-76%
C[C@@H](CO)NC(=O)c1ccc2c3n(nc2c1)-c1ccc(Cl)cc1CO3,-6%,-8,21%,-36%,?,?

# Assay outcomes as filed in PubChem.
